Among all 1,100 compounds or so, about 340 (31%) were called active. Not shown: some 40% with an inconclusive outcome. The call rests on the fitted dose curve; in most records, active means well fitted inhibition curve with a large enough effect; inconclusive means small, poorly fitted or top-dose-only effect; inactive means flat fitted curve, though single readings scatter. These entries were drawn from the full list. A call without a number means that no potency is given here.
Potency means the concentration at half of the fitted maximal effect.

For the assay, the target named is Phosphatidylinositol 5-phosphate 4-kinase type-2 alpha (Homo sapiens) (UniProt P48426). The assay can be described thus: qHTS for Inhibitors of PI5P4K: Confirmation in Primary Assay. Further: nearly all actives have a fitted effect of over 65% in size. The note with it: PI5P4Kalpha enzyme, ADP-Glo luminescence, 60 min; series mostly up to 76.9 µM. An excerpt: In addition to finding PI5P, we discovered the type II phosphatidylinositol 5-phosphate 4-kinase (PI5P4K) family (alpha, beta, gamma isoforms) that catalyze the conversion of PI5P to PI(4,5)P2. Alternatively, PI(4,5)P2 can also be synthesized through phosphatidylinositol-4-phosphate (PI4P) by the type I phosphatidylinositol 4-phosphate 5-kinases (PI4P5K). These PI5P4K enzymes therefore represent one way by which cells can regulate endogenous PI5P levels and play important roles in insulin signaling and in stress responses. […] A qHTS PI5P4K-alpha ADP-Glo assay was developed to identify specific modulators of human PI5P4K, phosphatidylinositol-5-phosphate 4-kinase (Type II PIPK). This assay was screened against the MLSMR containing ~400,000 small molecules (PubChem AID 652105). To confirm that the hits were not interacting with the detection enzyme system, a 1536-well counterscreen against the ADP-Glo kit (Promega) was utilized, as described in Davis et al., 2013 [1]. Davis et al., PLoS One. 2013;8(1):e54127. NIH Chemical Genomics Center [NCGC] NIH Molecular Libraries Probe Centers Network [MLPCN] MLPCN Grant: MH096575 Assay Submitter (PI): Atsuo Sasaki, Beth Israel Deaconess Medical Center
Chain of Phosphatidylinositol 5-phosphate 4-kinase type-2 alpha (Homo sapiens) (P48426 whole entry, looked up, canonical isoform): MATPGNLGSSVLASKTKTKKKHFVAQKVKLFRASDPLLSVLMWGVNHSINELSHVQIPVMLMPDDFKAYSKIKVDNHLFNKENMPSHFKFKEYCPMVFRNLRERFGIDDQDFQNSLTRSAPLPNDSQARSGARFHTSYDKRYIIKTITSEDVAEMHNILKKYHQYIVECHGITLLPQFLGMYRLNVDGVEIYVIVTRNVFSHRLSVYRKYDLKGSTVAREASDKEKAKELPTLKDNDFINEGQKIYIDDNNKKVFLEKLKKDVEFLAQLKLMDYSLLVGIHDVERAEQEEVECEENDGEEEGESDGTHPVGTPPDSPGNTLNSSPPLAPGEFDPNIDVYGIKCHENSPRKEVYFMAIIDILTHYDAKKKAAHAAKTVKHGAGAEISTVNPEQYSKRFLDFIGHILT
2 microL of PI5P4Kalpha/substrate buffer (columns 1-2, 5-48) are dispensed into Greiner white solid bottom 1536-well assay plates; column 3 receives only PI5P4Kalpha buffer as 0x substrate controls; column 4 receives only substrate buffer as 0x PI5P4Kalpha controls. Final assay buffer consists of 0.038 M HEPES pH 7.4, 0.28 mM EGTA, 0.1% CHAPS, and 5% DMSO (final concentration). Compounds are then transferred via Kalypsys pin tool equipped with 1536-pin array (10 nL slotted pins, V&P Scientific, San Diego, CA). Following addition of compound, 1 microL of ATP (5 microM final concentration, all columns) is added to initiate the reaction. ATP is diluted in an assay buffer consisting of 0.02 M HEPES pH 7.4, 60 mM MgCl2, 15 microM ATP, and 0.1% CHAPS. The plates are then incubated at room temperature for 60 minutes. ADP-Glo reagent 1 is added (2 microL) and plates incubated for 45 minutes, before ADP-Glo reagent 2 (4 microL) is added and plates incubated for 30 minutes. They are then transferred to a ViewLux high-throughput CCD imager (PerkinElmer) wherein single end-point measurements of luminescence are acquired using a clear filter.
A general note: Quantitative high-throughput screening tests each substance at several concentrations.
Consider `Cc1sc2ncn(CC(=O)N3CCC(C(N)=O)CC3)c(=O)c2c1S(=O)(=O)N1CC(C)CC(C)C1` (centres undefined), for which the Potency entry is “inactive”. With `COC(=O)Nc1ccc(S(=O)(=O)N2CCC(C(=O)N3CCC(C)CC3)CC2)cc1`, the Potency entry was “inactive”. Under `COc1cccc(NC(=O)CN(C)C(=O)c2cc(-c3ccco3)nc3ccccc23)c1` stands 15.8 µM (active); under `N#CC1=C2SCN(c3ccc(F)cc3)CN2C(=O)CC1c1cccc(F)c1` (centres undefined), 20 µM (active); under `O=C(Nc1cc(S(=O)(=O)N2CCOCC2)ccc1O)c1ccc(NS(=O)(=O)c2ccc(Cl)s2)cc1`, 20 µM (active). Turning to `NC(=O)c1ccc(-n2c(CCC(=O)O)ccc2-c2cccs2)cc1`, the Potency is 3.98 µM (active).

On to `O=C(CSc1nc(O)cc(=O)n1-c1ccccc1)Nc1nc2ccccc2s1`, for which the Potency entry is “inactive”. Under `CN(C)c1ccc2nc3ccc(=O)cc-3sc2c1` stands 11.2 µM (active).

Turning to `COc1cc(NC2=Nc3cccc4cccc2c34)cc(OC)c1OC`, the Potency result is “inactive”. Take `CCC1CCCCN1C(=O)Cn1nc([N+](=O)[O-])c(Cl)c1C` (centres undefined): the Potency result is “inactive”.

For the compound `O=S(=O)(c1ccccc1)N1N=C(c2cccs2)CC1c1ccc(Br)cc1` (centres undefined), the Potency result was “inactive”. Consider `COc1ccc(OC)c(C2CC(=O)N3CN(c4cccc(Cl)c4)CSC3=C2C#N)c1` (centres undefined), for which the Potency entry is “inactive”. Regarding `O=C(Nc1ccc2nc(-c3ccco3)c(-c3ccco3)nc2c1)N1CCN(c2ccccn2)CC1`, the Potency was 11.2 µM (active). Under `Cc1cnc(NC(=O)CSc2c(Cl)cccc2Cl)s1` stands “inactive”; under `COc1ccc(C(CNC(=O)c2ccc(OCc3cscn3)cc2)N2CCCC2)cc1` (centres undefined), “inactive”. The result for `CCn1cc(C(=O)N2CCN(c3cccc(C)c3C)CC2)c(=O)c2ccc(C)nc21` reads “inactive”. Under `COc1ccc(NC(=O)CSc2nnc(-c3ccco3)c(-c3ccco3)n2)cc1OC` stands “inactive”. As to `CC1=NN(c2nc(-c3ccc(Cl)cc3)cs2)C(=O)C1`, the Potency was 15.8 µM (active). Take `COc1ccc(S(=O)(=O)Nc2ccc3c(c2)CCC3)cc1`: the Potency entry was “inactive”.

On to `CC(C)(C)[C@H]1C=C(C(=O)N2CCOCC2)O[C@@H](OCc2ccc(CO)cc2)C1`, for which the Potency result was “inactive”.

On to `O=C(CSc1nc2[nH]c(=O)cc(O)c2s1)Nc1ccc(Cl)c(C(F)(F)F)c1`, for which the Potency result is “inactive”.

As for `COc1ccc(C(=O)N2CCC(C(=O)Nc3ccc(C)cc3)CC2)cc1`, the Potency entry is “inactive”.

As for `Cc1cc(NC(=O)CN2CCN(C)CC2)no1`, the Potency result was “inactive”. Under `CC(C)C(=O)N1CCN(c2ccccc2NC(=O)c2ccco2)CC1` stands “inactive”. Take `CC(C)NC(=O)c1onc(CSc2ccccc2F)c1C(=O)O`: the Potency result was “inactive”. In the case of `COc1ccc(CN2CCC(=O)N([C@H](CO)CC(C)C)CC2)cc1OC`, the Potency entry is “inactive”. For `CC(C)N(CCC(=O)c1ccc2ccccc2c1)Cc1ccccc1`, the Potency result was “inactive”. Regarding `COc1ccc(C(=O)N2CCCC2(C)C(=O)O)cc1C(F)(F)F` (centres undefined), the Potency entry was “inactive”.

In the case of `COc1ccc(S(=O)(=O)N2CCN(C(=O)c3cc4c(s3)CCC4)CC2)cc1`, the Potency is 7.08 µM (active). Under `CN(C)C(=S)NCc1ccccc1` stands “inactive”; under `CC(C)(C(=O)N1CCC1(C)C(=O)NS(=O)(=O)c1ccc(C#N)cc1)c1ccccc1` (centres undefined), “inactive”; under `CCCCn1c(=O)[nH]c(=O)c2c1nc(-c1ccc(-c3ccccc3Br)o1)n2CC`, “inactive”. Take `CN1CCN(S(=O)(=O)c2ccc(N3CCc4ccccc4C3)nc2)CC1`: the Potency entry was “inactive”. Under `Cc1c(C(=O)O)sc2ncnc(N3CCCCC3C)c12` (centres undefined) stands 10 µM (active); under `Cc1ccc(C)c(S(=O)(=O)Nc2ccc3oc(C)c(C(=O)O)c3c2)c1`, 15.8 µM (active). Under `O=C(NC1CC1)c1ccc(NC(=O)C2CCC2)cc1` stands “inactive”; under `O=C(NCc1ccc(F)cc1)C1CCN(c2cnccn2)CC1`, “inactive”. The result for `CCN1CCN(Cc2ccc(NC(=O)c3cc(NC(=O)c4cc5cccc(OC)c5o4)cc(OC)c3)cc2C(F)(F)F)CC1` reads 25.1 µM (active); that for `COc1ccc(NC(=O)c2cc(-c3ccco3)nc3ccccc23)cc1S(=O)(=O)N1CCOCC1`, 6.31 µM (active); that for `NS(=O)(=O)c1cccc(NC(=O)CSc2nnnn2-c2ccccc2)c1`, “inactive”.

Consider `Cn1c(=O)c2[nH]c(-c3ccc(S(=O)(=O)O)cc3)nc2n(C)c1=O`, for which the Potency is 12.6 µM (active). `NS(=O)(=O)c1ccc(NC(=O)C2Cc3ccccc3CN2C(=O)c2ccco2)cc1` (centres undefined): the Potency is 14.1 µM (active). Turning to `O=C(N[C@@H](Cc1ccccc1)C(=O)OCc1ccccc1)c1nc[nH]c1C(=O)NC(c1ccccc1)c1ccccc1`, the Potency entry is “inactive”. The result for `CCNC(=O)c1ccccc1SCC(=O)Nc1ccc(F)cc1` reads “inactive”. Under `O=C(Nc1nc(-c2ccco2)cs1)c1ccccc1` stands “inactive”; under `Cc1ccc(-n2c(SCC(=O)Nc3ccc4c5c(cccc35)CC4)nc(O)cc2=O)cc1`, “inactive”; under `CC(C)(C)NC(=O)C(c1ccc(C#N)cc1)n1c(=O)c(-c2ccco2)nc2ccccc21` (centres undefined), “inactive”. Under `Cc1nnc(-c2ccccc2)nc1N(C)C` stands “inactive”; under `O=C(COc1ccccc1)Nc1cccc(-c2ccc(N3CCOCC3)nn2)c1`, “inactive”; under `CCOc1ccc(NC(=O)N2CCC(n3nnc4ccccc43)CC2)cc1`, “inactive”. For the compound `O=C(c1ccc(OCCN2CCCCC2)cc1)c1c(-c2ccc(O)cc2)sc2cc(O)ccc12`, the Potency result was “inactive”.

For `O=C(COC(=O)Cc1ccsc1)Nc1cccc(F)c1`, the Potency result is “inactive”. Under `NC(=O)C1CCN(c2cc(Cl)nc(N)n2)CC1` stands “inactive”; under `CCN1CCN(Cc2ccc(NC(=O)c3ccc(C)c(NC(=O)c4cc(-c5ccc(Br)cc5)n[nH]4)c3)cc2C(F)(F)F)CC1`, 28.2 µM (active). Under `Cc1cccc(S(=O)(=O)NC(=O)C2(C)CCN2C(=O)Cc2cc(F)ccc2F)c1` (centres undefined) stands “inactive”.

For the compound `Cc1ccc(-c2nc3c(c(=O)[nH]c(=O)n3Cc3ccccc3)n2C)o1`, the Potency was 5.62 µM (active).

As for `O=C(CSC1=NCCS1)NCc1ccco1`, the Potency result is “inactive”. The result for `O=C(CN1CCN(c2ccccc2F)CC1)NCc1ccccc1` reads “inactive”; that for `CC(=O)Nc1ccc2nc(SCC(=O)NCCOc3ccccc3)sc2c1`, “inactive”; that for `Cc1ccc(CNc2ncnc3ccc(-c4ccc(CO)o4)cc23)o1`, “inactive”. The result for `CCOC(=O)c1nnn(-c2ccccc2)c1C` reads “inactive”; that for `COc1cccc2c1C(=O)C[C@]1(CCCC[C@@H]1C)O2`, “inactive”. The result for `COc1cc(C(=O)Nc2scc(-c3ccccc3)c2C(=O)O)cc(OC)c1OC` reads 12.6 µM (active); that for `NS(=O)(=O)c1ccc(CCNC(=O)c2ccc3nccnc3c2)cc1`, 14.1 µM (active).
